Experimental data from PubChem BioAssay.
Active and inactive are the calls of the source. Rule as the data show it, unless noted: active = inhibition above about 42%; inactive = the rest.

Assays:
[1] = target: Nuclear receptor coactivator 3 (Homo sapiens) (UniProt Q9Y6Q9); test: NCOA3 GAL4-fusion reporter inhibition – cell-based, luminescence, quadruplicate, confirmation (AID 588792;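 active = mean inhibition over 43.08%, the solvent-only control mean plus 3 SD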;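 also: 0% = DMSO treated cells and 100% = gossypol at 36 µM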); details: HEK293 GAL4-SRC3 luciferase reporter, at 3.6 µM, stronger effect = higher value
Sequence of Nuclear receptor coactivator 3 (Homo sapiens) (Q9Y6Q9 whole entry, looked up, the tested form may be a part): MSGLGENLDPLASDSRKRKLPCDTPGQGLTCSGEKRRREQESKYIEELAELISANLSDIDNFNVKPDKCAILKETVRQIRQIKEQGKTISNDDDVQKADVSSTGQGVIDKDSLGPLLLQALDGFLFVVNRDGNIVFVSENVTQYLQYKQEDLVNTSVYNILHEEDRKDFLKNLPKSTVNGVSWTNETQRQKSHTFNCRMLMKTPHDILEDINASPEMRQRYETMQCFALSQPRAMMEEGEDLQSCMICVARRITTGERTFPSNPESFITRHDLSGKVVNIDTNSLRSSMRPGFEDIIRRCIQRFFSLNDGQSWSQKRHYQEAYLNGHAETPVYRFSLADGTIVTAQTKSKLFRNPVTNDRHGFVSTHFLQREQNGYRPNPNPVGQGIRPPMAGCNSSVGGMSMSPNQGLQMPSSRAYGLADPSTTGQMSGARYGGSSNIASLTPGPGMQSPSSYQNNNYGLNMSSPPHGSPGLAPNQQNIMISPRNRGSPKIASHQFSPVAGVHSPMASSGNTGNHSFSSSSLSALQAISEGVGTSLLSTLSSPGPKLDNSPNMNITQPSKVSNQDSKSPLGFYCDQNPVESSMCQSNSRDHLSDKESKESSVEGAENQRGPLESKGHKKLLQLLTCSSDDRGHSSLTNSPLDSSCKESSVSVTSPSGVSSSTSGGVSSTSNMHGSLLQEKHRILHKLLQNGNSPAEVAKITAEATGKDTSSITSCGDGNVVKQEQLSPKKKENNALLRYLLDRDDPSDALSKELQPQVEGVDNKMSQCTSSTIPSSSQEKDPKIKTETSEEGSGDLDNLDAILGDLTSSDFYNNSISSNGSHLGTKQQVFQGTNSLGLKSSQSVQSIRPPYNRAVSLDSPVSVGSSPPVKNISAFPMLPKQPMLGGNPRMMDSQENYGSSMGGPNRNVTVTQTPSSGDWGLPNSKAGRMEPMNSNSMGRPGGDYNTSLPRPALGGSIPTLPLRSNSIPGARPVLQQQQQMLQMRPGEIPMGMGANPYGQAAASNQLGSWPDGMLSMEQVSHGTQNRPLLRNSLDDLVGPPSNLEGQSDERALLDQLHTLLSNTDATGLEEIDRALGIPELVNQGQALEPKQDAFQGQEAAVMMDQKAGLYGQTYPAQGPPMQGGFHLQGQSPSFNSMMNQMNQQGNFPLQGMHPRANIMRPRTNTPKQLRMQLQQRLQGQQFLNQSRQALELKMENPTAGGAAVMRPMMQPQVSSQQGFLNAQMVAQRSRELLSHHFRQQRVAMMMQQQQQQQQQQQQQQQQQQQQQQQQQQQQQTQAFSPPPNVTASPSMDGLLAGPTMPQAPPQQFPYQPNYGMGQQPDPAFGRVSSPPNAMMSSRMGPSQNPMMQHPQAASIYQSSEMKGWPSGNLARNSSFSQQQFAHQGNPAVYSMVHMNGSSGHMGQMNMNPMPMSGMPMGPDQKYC

[2] = system: transactivating tegument protein VP16 (Human herpesvirus 1), Gal4-VP16 luciferase reporter; test: repression of VP16-driven luciferase reporter – cell-based, luminescence, high throughput, counter-screen for SRC3 inhibitor project (AID 588794; in the data active = inhibition above about 30%); details: mammalian cells, at 3.6 µM, stronger effect = higher value
[3] = target: Nuclear receptor coactivator 1 (Homo sapiens) (UniProt Q15788); test: NCOA1 GAL4-fusion reporter inhibition – cell-based, luminescence, quadruplicate, confirmation (AID 588820;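 active = mean inhibition above 46.68%, the untreated control wells mean plus 3 SD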;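 also: 0% = DMSO wells and 100% = gossypol 36 µM treated wells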); details: HEK293 GAL4-SRC1 luciferase reporter, at 3.6 µM, stronger effect = higher value
[4] = repression of VP16-driven luciferase reporter – cell-based, luminescence, high throughput, counter-screen for SRC1 inhibitor project (AID 588824; in the data active = inhibition above about 25%); details: cell-based VP16 transactivation luciferase luminescence; at 3.6 µM; stronger effect = higher value
[5] = StAR promoter reporter inhibitors, counter-screen for LRH-1 inverse agonist project, cell-based, luminescence, high throughput (AID 651611; in the data active = inhibition above about 28%); details: StAR promoter luciferase reporter counterscreen, at 3.6 µM, stronger effect = higher value
[6] = target: Nuclear receptor subfamily 5 group A member 2 (Homo sapiens) (UniProt O00482); test: NR5A2 activity suppression in reporter cells – cell-based, luminescence, confirmation (AID 651613); details: cell-based LRH-1 luciferase reporter, inverse agonism; at 3.6 µM; stronger effect = higher value;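 also: HEK293T cells co-transfected with LRH-1 and StAR promoter luciferase reporter; 0% = vehicle wells and 100% = parental cells lacking receptor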
Sequence of Nuclear receptor subfamily 5 group A member 2 (Homo sapiens) (O00482 whole entry, looked up): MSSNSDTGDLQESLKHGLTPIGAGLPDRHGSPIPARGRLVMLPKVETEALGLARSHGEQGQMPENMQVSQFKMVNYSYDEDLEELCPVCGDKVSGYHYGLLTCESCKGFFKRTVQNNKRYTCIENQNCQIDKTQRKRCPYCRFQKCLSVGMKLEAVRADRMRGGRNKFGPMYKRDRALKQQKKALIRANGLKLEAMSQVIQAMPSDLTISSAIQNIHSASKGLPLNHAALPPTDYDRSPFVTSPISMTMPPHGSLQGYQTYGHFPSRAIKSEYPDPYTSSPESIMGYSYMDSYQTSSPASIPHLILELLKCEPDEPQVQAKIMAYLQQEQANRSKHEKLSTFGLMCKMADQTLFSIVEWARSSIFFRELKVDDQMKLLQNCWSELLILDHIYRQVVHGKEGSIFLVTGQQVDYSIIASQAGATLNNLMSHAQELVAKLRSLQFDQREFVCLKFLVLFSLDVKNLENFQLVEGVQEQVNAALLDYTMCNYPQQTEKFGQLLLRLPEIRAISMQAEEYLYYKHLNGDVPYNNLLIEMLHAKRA

[7] = target: Steroidogenic factor 1 (Homo sapiens) (UniProt Q13285); test: inverse agonism at SF1 nuclear receptor – cell-based, luminescence, high throughput, counter-screen for LRH-1 inverse agonist project (AID 651614; in the data active = inhibition above about 44%;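 also: cells cotransfected with StAR promoter reporter and SF1 expression vector; 0% = vehicle on cells with receptor and 100% = vehicle on cells lacking receptor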); details: cell-based SF1 luciferase reporter, at 3.6 µM, stronger effect = higher value
Sequence of Steroidogenic factor 1 (Homo sapiens) (Q13285 whole entry, looked up, the tested form may be a part): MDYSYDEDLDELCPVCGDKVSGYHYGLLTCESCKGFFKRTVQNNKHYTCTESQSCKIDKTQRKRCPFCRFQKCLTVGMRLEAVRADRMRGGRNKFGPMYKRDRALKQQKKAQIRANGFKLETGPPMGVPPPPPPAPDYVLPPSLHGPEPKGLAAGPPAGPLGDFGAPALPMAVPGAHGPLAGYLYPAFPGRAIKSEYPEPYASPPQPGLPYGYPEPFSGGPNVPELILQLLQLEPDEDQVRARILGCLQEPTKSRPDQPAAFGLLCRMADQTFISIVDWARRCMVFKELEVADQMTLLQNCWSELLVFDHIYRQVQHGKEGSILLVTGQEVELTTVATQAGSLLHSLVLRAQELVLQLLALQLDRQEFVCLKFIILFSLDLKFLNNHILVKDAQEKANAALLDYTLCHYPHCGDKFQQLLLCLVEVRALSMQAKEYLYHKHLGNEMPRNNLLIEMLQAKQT

[8] = compounds suppressing VP16-driven luciferase signal – cell-based, luminescence, high throughput, counter-screen for LRH-1 inverse agonist project (AID 651615; in the data active = inhibition above about 33%); details: Gal4-VP16 luciferase reporter cells, at 3.6 µM, stronger effect = higher value
[9] = system: transactivating tegument protein VP16 (Human herpesvirus 1); test: compounds suppressing VP16-driven luciferase signal – cell-based, luminescence, single concentration, counter-screen for SRC2 inhibitor project (AID 652007; in the data active = inhibition above about 36%); details: cell-based VP16 transactivation luciferase reporter, at 8.9 µM, stronger effect = higher value
[10] = target: Nuclear receptor coactivator 2 (Homo sapiens) (UniProt Q15596); test: inhibition of GAL4-SRC2 driven luciferase expression – cell-based, luminescence, HEK293, triplicate, confirmation (AID 652008;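 active = mean inhibition above 46.5%, the solvent-only control mean plus 3 SD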;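 also: 0% = DMSO-treated cells and 100% = Gossypol at 36 µM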); details: HEK293 GAL4-SRC2 luciferase reporter, at 8.9 µM, stronger effect = higher value
Sequence of Nuclear receptor coactivator 2 (Homo sapiens) (Q15596 whole entry, looked up, the tested form may be a part): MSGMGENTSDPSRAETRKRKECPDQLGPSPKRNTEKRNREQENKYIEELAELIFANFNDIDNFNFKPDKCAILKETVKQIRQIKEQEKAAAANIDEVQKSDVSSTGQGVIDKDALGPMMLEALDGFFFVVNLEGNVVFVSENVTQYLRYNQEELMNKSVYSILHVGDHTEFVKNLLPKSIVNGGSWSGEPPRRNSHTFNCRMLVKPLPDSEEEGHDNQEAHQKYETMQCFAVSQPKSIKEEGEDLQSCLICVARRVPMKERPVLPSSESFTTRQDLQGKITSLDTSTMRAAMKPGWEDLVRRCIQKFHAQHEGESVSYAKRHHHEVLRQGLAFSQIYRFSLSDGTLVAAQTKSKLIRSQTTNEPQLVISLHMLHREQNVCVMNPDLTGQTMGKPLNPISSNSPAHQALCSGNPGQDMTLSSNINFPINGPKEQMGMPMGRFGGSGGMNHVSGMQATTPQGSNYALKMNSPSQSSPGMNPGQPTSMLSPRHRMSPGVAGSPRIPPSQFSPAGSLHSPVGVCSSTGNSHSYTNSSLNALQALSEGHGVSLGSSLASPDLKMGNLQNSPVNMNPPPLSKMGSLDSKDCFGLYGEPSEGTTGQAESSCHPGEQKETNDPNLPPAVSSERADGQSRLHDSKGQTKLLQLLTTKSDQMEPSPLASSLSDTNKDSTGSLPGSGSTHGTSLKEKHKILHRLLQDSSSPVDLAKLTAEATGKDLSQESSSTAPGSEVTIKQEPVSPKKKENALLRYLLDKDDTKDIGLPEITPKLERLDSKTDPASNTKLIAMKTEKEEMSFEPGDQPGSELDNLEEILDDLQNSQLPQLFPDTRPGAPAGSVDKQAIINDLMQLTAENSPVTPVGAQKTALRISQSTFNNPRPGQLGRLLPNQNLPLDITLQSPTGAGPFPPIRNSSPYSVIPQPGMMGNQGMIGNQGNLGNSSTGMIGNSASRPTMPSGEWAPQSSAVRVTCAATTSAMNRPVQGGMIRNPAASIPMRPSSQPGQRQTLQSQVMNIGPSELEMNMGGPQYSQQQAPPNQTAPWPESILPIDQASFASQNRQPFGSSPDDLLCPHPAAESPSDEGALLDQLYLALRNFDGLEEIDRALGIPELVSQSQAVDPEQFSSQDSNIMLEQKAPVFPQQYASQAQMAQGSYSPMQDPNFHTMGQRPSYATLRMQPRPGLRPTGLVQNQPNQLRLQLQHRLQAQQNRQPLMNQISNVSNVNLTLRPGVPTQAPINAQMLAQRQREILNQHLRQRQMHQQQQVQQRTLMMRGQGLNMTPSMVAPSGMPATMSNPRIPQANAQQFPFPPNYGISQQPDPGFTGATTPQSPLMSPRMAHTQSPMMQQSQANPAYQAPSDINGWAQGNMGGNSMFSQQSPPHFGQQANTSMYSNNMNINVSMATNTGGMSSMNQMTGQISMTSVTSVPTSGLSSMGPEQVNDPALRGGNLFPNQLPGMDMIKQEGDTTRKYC

Measured: inhibition

CCOc1ccccc1-n1c(SCC(=O)Nc2ccccc2C(=O)O)nc2ccccc2c1=O
active: [10] 49.9%
inactive: [1] 36.2% | [2] 26% | [3] 16.8% | [4] 14.7% | [5] 16% | [6] -6.48% | [7] 9.06% | [8] -14.2% | [9] 30.9%

COC(=O)CCn1nnc(-c2ccc(C(C)C)cc2)n1
inactive: [3] 40.5%
active: [1] 55.4% | [2] 38.7% | [4] 35.6% | [5] 48.7% | [6] 55% | [7] 46.7% | [8] 39.9% | [9] 58.8% | [10] 92.6%

O=C(OC(c1ccccc1)c1nccc2ccccc12)c1ccccc1 (stereo not given)
active: [1] 57.4% | [2] 42.8% | [5] 43.4% | [7] 45.4% | [10] 67.6%
inactive: [3] 26.3% | [4] 21.7% | [6] -16.8% | [8] -4.96% | [9] 30.1%

COc1cccc(/C=N/NC(=O)c2c(-c3ccccc3)noc2C)c1O
active: [2] 37.1% | [4] 34.6% | [5] 68.8% | [6] 52.1% | [7] 64.6% | [8] 67.5%
inactive: [1] 38.4% | [3] 24.8% | [9] 2.72% | [10] 33.1%

CCN(CC)c1ccc(C(=C2C=CC(=[N+](CC)CC)C=C2)c2ccccc2)cc1
inactive: [3] -95%
active: [1] 95.5% | [2] 95.9% | [4] 94.3% | [5] 97.7% | [6] 109% | [7] 99.1% | [8] 98.7% | [9] 98.3% | [10] 99.5%

O=C(O)C1CCCCC1C(=O)Nc1ccc2c(c1)OCCO2 (stereo not given)
inactive: [1] -6.32% | [2] -0.43% | [3] -18.1% | [4] -13.8% | [5] -0.9% | [6] -1.32% | [7] -1.69% | [8] 0% | [9] -11.1% | [10] 26.9%

O=C(CCl)Nc1cc(SCC(O)CO)cc([N+](=O)[O-])c1 (stereo not given)
active: [1] 91.6% | [2] 72.7% | [3] 56.9% | [4] 78.6% | [5] 95.8% | [6] 110% | [7] 97.7% | [8] 98.2% | [9] 79% | [10] 67.5%

CC(C)(C)c1ccc(C(=O)O/N=C(\N)c2ccccc2)cc1
active: [1] 74.5% | [2] 73.6% | [3] 61.1% | [4] 58.3% | [5] 61.9% | [6] 55% | [7] 64.8% | [8] 51.1% | [9] 76.9% | [10] 87.7%

Cc1ccc(Nc2nc(N)nc(CCl)n2)c(C)c1
active: [1] 74% | [2] 32.8% | [4] 28.1% | [6] 58.7% | [8] 56%
inactive: [3] 38.6% | [5] 20% | [7] 29.4% | [9] -27.8% | [10] 40.4%

COc1cccc2c1C(=O)c1c(O)c3c(c(O)c1C2=O)CC(O)(C(C)=O)CC3OC1CC(N(C)C)C(O)C(C)O1 (stereo not given)
active: [1] 94.2% | [2] 95.8% | [3] 73.9% | [4] 95.3% | [5] 80% | [6] 104% | [7] 94.5% | [8] 96.3%
inactive: [9] 29.4% | [10] 45.5%

CCn1c(C)cc(C(=O)CN2C(=O)c3ccccc3S2(=O)=O)c1C
active: [2] 31.5% | [5] 33.4% | [9] 46.9% | [10] 59.8%
inactive: [1] 30.1% | [3] -18.2% | [4] 25% | [6] -16.2% | [7] 28.1% | [8] 11%

CSC1SCC2C(=O)N(C)C(C(C)C)C(=O)OCC(NC(=O)c3cnc4ccccc4n3)C(=O)NC(C)C(=O)N(C)C1C(=O)N(C)C(C(C)C)C(=O)OCC(NC(=O)c1cnc3ccccc3n1)C(=O)NC(C)C(=O)N2C (stereo not given)
active: [1] 96.8% | [2] 96.7% | [3] 85.7% | [4] 96.8% | [5] 86.5% | [6] 107% | [7] 97.1% | [8] 97.3% | [9] 62.2% | [10] 51.1%

Cc1nc2c(-c3ccc(F)cc3)cnn2c(N)c1-c1ccccc1
active: [1] 55.5% | [2] 38.8% | [9] 74.5% | [10] 79.6%
inactive: [3] 29.6% | [4] 7.29% | [5] 6.33% | [6] -102% | [7] -17.6% | [8] -0.77%

CCOc1cccc(/C=N/NC(=S)Nc2ccccc2[N+](=O)[O-])c1O
inactive: [3] 44.9% | [6] 22.9%
active: [1] 70.3% | [2] 57.6% | [4] 38.2% | [5] 66.1% | [7] 65.2% | [8] 54% | [9] 39.7% | [10] 73.3%
